Source: the OligoGym collection

target: ATP2B3; assay: pooled miR-30 sensor sort-seq; sequence = guide strand; settings: shRNA
Further: reference of the scale not given here.

| Sequence | sensor-assay potency score (higher = more potent) |
| --- | --- |
| TTGCTGTTCAAGATGTTGGTGC | 0.726 |
| TTAGGCAACTTTATACAGCAGC | -0.477 |
| TTTGCTTTTAATATCTATTGGC | 0.393 |
| TAAAACATATTTATGAACTGAA | -0.383 |
| TTGAAGAACACAAAGACCCTCA | 0.724 |

target: ATP2C2; assay: as above; settings: shRNA

| Sequence | sensor-assay potency score (higher = more potent) |
| --- | --- |
| TTGTACATGGTGCAGTAGCGGA | -1.45 |
| TAGAGGAACATGTGGTTCCTGA | -0.803 |
| TTTAATATCACTTAAGTCCATC | -0.736 |
| TTCTGCTCTGAACTGAATGGAA | -0.474 |
| TTAAACACTTCTCCGAACTGAG | -0.019 |
| TACGACATCACCAGGAACCAGT | -0.544 |
| TCATCTTCACAGACACACCAGA | -0.317 |
| TCATCTTAAACACTTCTCCGAA | -0.15 |
| TTCCTCTTCGTCCTTCTCCAGC | -1.04 |
| TTGTGCTTTGGGCTGGTCCTGA | -0.105 |
| TAAGAGGAAAAACTGATCCGGT | -0.305 |

target: ATP6V0A1; assay: as above; settings: shRNA

| Sequence | sensor-assay potency score (higher = more potent) |
| --- | --- |
| TTTATTCTGGAACTCAACCCAG | -0.592 |
| TCTCTTTCTCAACAAATCGAAG | -1.57 |
| TTGAATAACCAGACTCTGGGTA | 0.472 |
| TCTAAGTCAATCATGTCCCGGG | 0.648 |
| TTGGAGATCATCAATCCTGGTA | 0.0241 |
| TTTTAATTCGGTCAGTTCCAGG | -1.24 |
| TAAGTCACGAAACTGAACCTTT | -0.177 |
| TATAAGTAAACATCGGCCGTAC | 0.244 |
| TTATTGGTAGCAATGTTCCAAA | -1.08 |
| ATAACAGACATCTTCATCTTAA | -0.304 |
| TTCCGCACTTTGATGAACCAGA | -0.516 |
| TTTCTCAACAAATCGAAGCTTT | 0.0812 |
| TTTCTGAGTCACATCTATGTTG | -0.762 |
| TTTATTGGTAGCAATGTTCCAA | 0.458 |
| TGACACAACAATAAGCAGCCTC | -0.151 |
| TTTCTGTCCAGAATACAACATT | -0.792 |
| TTAAACAGCAGCATCCAAGGTA | 0.712 |
| TTATAAGTAAACATCGGCCGTA | -0.196 |
| TAAGCATCTACTATGTTCTGAA | 0.161 |
| TTTCTTCACATCTTCTAACTTC | -0.0928 |
| AATACAACATTGAATAACCAGA | -1.17 |
| TTATTCTGGAACTCAACCCAGT | 0.03 |
| TTGGAAAACATTCACATCTGGA | 0.211 |
